Laboratory results reported in PubChem BioAssay AID1347416 (National Center for Advancing Translational Sciences (NCATS), 2020).
Out of some 4,100 compounds screened, about 1,600 (39%) were called active. Not shown: some 25% with an inconclusive outcome. Calls follow the shape of the dose curve; as a rule, active = well fitted inhibition curve with a large enough effect; inconclusive = small, poorly fitted or top-dose-only effect; inactive = no such curve, though single readings can be large or run the other way. The list shows a part of the results.

assay: qHTS Validation assay for Inhibitors of Plasmodium falciparum Dd2 growth in vitro; also: nearly all actives have a fitted effect of over 70% in size; details: P. falciparum Dd2 in RBCs, SYBR Green growth, 72 h; series mostly up to 28.7 µM; activity change, negative = inhibition: at the top concentration
Method in brief: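 P. falciparum Dd2-infected red blood cells (2.5% hematocrit, 0.3% parasitemia) grown 72 h at 37 °C under 5% O2 with compounds in a titration, 29 uM to 0.5 nM final. Growth read as SYBR Green-1 fluorescence after ~16 h lysis; artesunate 300 nM as positive control.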
% is scaled to controls: 0 for no effect and ±100 for the full control effect; potency is read from the fitted curve at half-maximal effect.

Activity change, negative = inhibition, inactive:
COc1ccc(-c2noc([C@@H]3CCCN3C(=O)CCCc3ccccc3)n2)cc1 1.4%, CN(c1ccccc1)c1cc(=O)c2ccnc(-c3ccncc3)c2o1 7.74% [at 43.1 µM], CCCNC(=O)N1CC[C@@H]2[C@H]1C(=O)N(c1cccc(F)c1)C(=O)N2Cc1cccs1 -10.5% [at 43.1 µM], Cc1ccncc1C(=O)NCC(=O)N1CCCCCNC(=O)CC1c1ccccc1 (stereo not given) 1.1%, COC(=O)[C@@H]1Cc2ncn(C(C)C)c2CN1S(=O)(=O)c1cccc(C(F)(F)F)c1 37.8% [at 43.1 µM], O=C1Nc2ccc(-c3ccccc3F)cc2C(=O)N2CCN(C(=O)c3ccccc3)C[C@H]12 -15.2% [at 43.1 µM], O=[S+]1([O-])NCC2(CCCN(Cc3ccc(OC(F)(F)F)cc3)C2)Nc2ccccc21 (stereo not given) -25.2%, Cc1ccc(-c2ccc(=O)n(CC(=O)Nc3ccc(C(C)C)cc3)n2)cc1 20.7%, COC[C@@H]1CN(C(=O)c2cc3ccccc3[nH]2)C[C@H]1c1ccncc1 -20.6%, O=C1c2c(nc(CNCc3cccc(F)c3)n2Cc2ccccc2)NCCN1Cc1cccc(Cl)c1 -13.6%, O=C(NCCc1nc(-c2cccnc2)no1)c1coc2c1C(=O)CCC2 32.2%, CN(c1ccccc1)c1cc(=O)c2ccnc(-c3ccccc3O)c2o1 -13.3% [at 43.1 µM], Cc1ccc(Oc2nc3c(c(=O)n(Cc4ccccc4)c(=O)n3C)n2C)cc1C 42.4%, CN(Cc1cccn1C)C(=O)C1CC1 50.1% [at 57.5 µM], CNC(=O)c1cc(-c2ccncc2)cc2c1OCCN2Cc1cccnc1 -14.5% [at 43.1 µM], Cc1ccccc1C(=O)NNc1ccc(-c2csnn2)cc1 37.5%, CN1c2cc(C(=O)Nc3ccc(F)cc3)ccc2C(=O)N2CCCCC21 (stereo not given) -5.09%, O=C(N[C@@H]1CN(c2ncccn2)C[C@H]1CO)c1cc2ccccc2[nH]1 13%, CCc1noc(-c2ccn3c(CNC(=O)COc4cccc(C)c4)nnc3c2)n1 27.4%, O=C(NC(=S)Nc1ccc2c(c1)OCCO2)c1ccccc1F 35%, O=C(CN1CCN(S(=O)(=O)N2CCCC2)CC1)NCc1ccccc1F 35.8%, Cn1cc(C(=O)N2CCN(c3ccccc3)CC2)c(=O)c2cc(S(=O)(=O)N3CCCC3)ccc21 16.1%, COC(=O)c1nn(-c2ccc3c(c2)CCN3C(C)=O)cc1O 45.4%, COc1ccc(Cn2c(=O)c3cccnc3n(CC(=O)Nc3ccc(C)c(F)c3)c2=O)cc1 17.6%, COc1ccc(-c2nnc([C@H]3CCN(c4ncccn4)C3)o2)cc1 7.2% [at 43.1 µM], CNCC(=O)N1CCC2(CC1)CN(CCOc1ccccc1)C(=O)O2 40.8%, COc1cccc2c(=O)n(CC(=O)NCCc3ccccc3)ccc12 35.5%, O=C(O)Cc1sc(Nc2ccccc2Cl)nc1-c1ccccc1 12%, Clc1ccc(-c2nc(N3CCOCC3)nc3ccccc23)cc1 7.5%, Cc1ccc(C)c(-c2cc3c(=O)n(CCNC(=O)c4cccc(N(C)C)c4)ccn3n2)c1 0.608%, C[C@@H](c1ccccc1)N1C(=O)[C@@H]2CN(C(=O)c3cccnc3)CCN2C1=O 37.2% [at 43.1 µM], Cc1ccccc1NC(=O)Cn1c(=O)n(-c2ccccc2)c(=O)c2c1cc(C)n2C 1.47%, O=C(N/N=C/c1ccccn1)c1cccs1 46.3%

Potency, active:
CC(=O)C1=C(c2ccccc2)N(C(C)=O)n2c(nnc2C2CCCCC2)S1 4.22 µM, CC(C)C(=O)N1Cc2ccccc2CC2(CCCN(CC3CCCCC3)C2)C1 (stereo not given) 0.0531 µM, CC(Oc1ccc(F)cc1)C(=O)Nc1cc(C(F)(F)F)ccc1-n1cncn1 (stereo not given) 1.68 µM, COc1ccc(NC(=O)c2ccc(-c3nnc4ccc(NC(=O)C5CCC5)cn34)cc2)cc1 4.22 µM, CCOC(=O)c1ccc(NC2=CC(c3ccc(O)c(OCC)c3)N(c3ccc(C(=O)OCC)cc3)C2=O)cc1 (stereo not given) 3.35 µM, COc1cc2c(cc1O)CC[n+]1cc3c(OC)c(OC)ccc3cc1-2 7.5 µM, CCCCN(CCCC)CC(O)Cn1cc(/C=C/C(=O)c2ccccc2)c2ccccc21 (stereo not given) 1.68 µM, CCOC(=O)c1c(CN2CCN(CCO)CC2)n(-c2ccccc2)c2cc(Br)c(O)cc12 5.96 µM, CCc1ccc(Oc2c(C(F)(F)F)oc3c(CN4CCCC(C)C4)c(O)ccc3c2=O)cc1 (stereo not given) 1.33 µM, Cc1ccc(-n2ncc(C(=O)N3CCN(c4cc(Cl)ccc4C)CC3)c2C2CCN(C(=O)OC(C)(C)C)CC2)cc1 8.41 µM, Oc1ccc(Nc2ccnc3cc(Cl)ccc23)cc1 1.68 µM, COc1cncc(Nc2cnc3ccc(-c4ccc(OC)c(OC)c4)nn23)c1 1.22 µM, O=C(NNc1ccnc2cc(Cl)ccc12)C1CCCCC1 7.5 µM, O=[S+]([O-])(NCC1CN(Cc2ccc(O)cc2)CC12CN(c1ccccc1)C2)c1ccccc1 (stereo not given) 6.68 µM, OC(CN1CCN(c2ccccn2)CC1)Cn1c2ccc(Cl)cc2c2cc(Cl)ccc21 (stereo not given) 2.99 µM, Oc1cc2c(cc1CN1CCN(c3cccc(C(F)(F)F)c3)CC1)CCC2 0.944 µM, O=C(NC1CC1)c1ccc(CSCc2cccc(F)c2)o1 8.41 µM, CN(C)c1ccc2ncc(Nc3ccc(Oc4ccccc4)cc3)n2n1 8.63 µM, NC1=NC[C@@H](Cc2ccc(O)cc2)N1CCCCC1CCCCC1 4.73 µM, COc1ccccc1CN1COc2ccc3c(oc(=O)c4ccccc43)c2C1 2.11 µM, ClC(Cl)(Cl)c1nc2ccccc2n2nncc12 2.11 µM, COC(=O)CC1Oc2ccc(Cl)cc2-n2cc(-c3ccc(F)cc3)nc21 (stereo not given) 4.22 µM, COc1ccc(NC(=O)Cn2cccc2-c2nc(-c3ccc(OC)c(F)c3)no2)cc1 4.73 µM, Cc1cc(C)cc(N=Cc2[nH]c3ccc(Br)c(Cl)c3c2O)c1 11.9 µM, CC1(c2ccccc2)N(Cc2ccccc2)C(=O)OC12CCN(Cc1cccc(O)c1)CC2 (stereo not given) 8.41 µM, CCCCC(=O)NC(c1cccc([N+](=O)[O-])c1)c1c(OC(C)=O)ccc2ccccc12 (stereo not given) 3.76 µM, CCOc1ccccc1C(=O)N1CC(=O)Nc2ccc(Cl)cc2C1c1ccccc1 (stereo not given) 9.44 µM
